In paper PMC4336329 (PLoS ONE, 2015):
Out of some 310,000 compounds screened, about 14,000 (4.5%) showed an effect of 50% or more. The effect is printed as a negative number. This excerpt belongs to a sample that is enriched for strong results.

What follows are compounds tested against human ether-à-go-go-related gene (hERG) potassium channel (human, UniProt Q12809) (assay: primary screen, population patch clamp on CHO cells stably expressing hERG; higher = less effect of the substance).
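Further: peak tail current of the secondary pulse compared with the same well before compound.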

human ether-à-go-go-related gene (hERG) potassium channel, sequence (Q12809 whole entry, looked up): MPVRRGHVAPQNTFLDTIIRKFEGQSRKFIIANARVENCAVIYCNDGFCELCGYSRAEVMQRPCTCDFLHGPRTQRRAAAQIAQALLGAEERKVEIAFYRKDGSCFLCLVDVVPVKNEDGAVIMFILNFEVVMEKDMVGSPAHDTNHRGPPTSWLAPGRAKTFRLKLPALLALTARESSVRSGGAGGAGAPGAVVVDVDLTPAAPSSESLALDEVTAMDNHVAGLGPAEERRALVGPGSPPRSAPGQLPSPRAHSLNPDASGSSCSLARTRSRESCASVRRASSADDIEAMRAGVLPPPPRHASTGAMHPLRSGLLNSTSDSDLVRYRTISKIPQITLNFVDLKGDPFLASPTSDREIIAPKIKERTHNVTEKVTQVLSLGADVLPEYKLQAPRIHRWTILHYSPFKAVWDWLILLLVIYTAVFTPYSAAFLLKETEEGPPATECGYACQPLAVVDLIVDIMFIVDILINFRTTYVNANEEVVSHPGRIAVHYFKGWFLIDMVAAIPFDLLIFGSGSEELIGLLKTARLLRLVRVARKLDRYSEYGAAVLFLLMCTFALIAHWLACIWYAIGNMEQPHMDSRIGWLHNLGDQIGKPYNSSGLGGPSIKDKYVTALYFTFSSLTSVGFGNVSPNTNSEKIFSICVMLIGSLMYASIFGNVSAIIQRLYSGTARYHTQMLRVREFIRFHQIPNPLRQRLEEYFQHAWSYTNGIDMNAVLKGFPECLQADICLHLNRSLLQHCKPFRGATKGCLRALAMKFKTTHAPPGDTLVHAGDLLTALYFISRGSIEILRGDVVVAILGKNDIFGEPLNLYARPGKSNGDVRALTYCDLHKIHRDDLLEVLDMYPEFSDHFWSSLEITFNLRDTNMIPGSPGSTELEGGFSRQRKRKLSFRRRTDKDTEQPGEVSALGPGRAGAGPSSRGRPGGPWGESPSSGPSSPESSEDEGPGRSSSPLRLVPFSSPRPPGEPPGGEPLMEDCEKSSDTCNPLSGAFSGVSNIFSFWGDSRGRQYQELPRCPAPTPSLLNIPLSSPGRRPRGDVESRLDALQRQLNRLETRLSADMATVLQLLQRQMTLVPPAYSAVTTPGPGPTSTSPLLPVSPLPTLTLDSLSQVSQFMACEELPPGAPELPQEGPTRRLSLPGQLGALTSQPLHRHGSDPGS

| Structure (SMILES) | hERG current change (%, negative = inhibition) at 10uM [%] |
| --- | --- |
| CC1(C)N=C2C(=[N+]1[O-])CCC/C2=N\O | 11.6 |
| CCN1C(=NCCCCO)N[C@@H](c2cccc(F)c2)C(C(=O)OC)=C1C | 6.82 |
| COc1ccc(S(=O)(=O)N(CCCN2CCCC2=O)Cc2cc3c(C)ccc(C)c3[nH]c2=O)cc1 | -36.1 |
| Clc1ccc(CN2CCCCCCC2)cc1Cl | 3.83 |
| COc1ccc(S(=O)(=O)Cc2ccc(C(=O)N3CCN(c4cc(Cl)ccc4C)CC3)o2)cc1 | 9.01 |
| CCOC(=O)N1CCN(c2ncc(C(F)(F)F)cc2Cl)CC1 | 21.4 |
| COC(=O)N1C(=O)[C@](c2ccccc2)(C(C)C)N1C(=O)OC | 12.2 |
| CC(C)(Oc1ccc(Cl)cc1)C(=O)NCC(c1cccs1)N1CCOCC1 (centres unmarked) | -5.84 |
| c1ccc2c(c1)NC(c1ccncc1)n1c-2nc2ccccc21 (centres unmarked) | -66.2 |
| Cc1cc(OC(C)C(=O)NC2CCN(Cc3ccccc3)CC2)c2c(C)cc(=O)oc2c1 (centres unmarked) | -15.2 |
| Cc1cc(C(=O)Nc2c(F)c(F)c(F)c(F)c2F)n(-c2ccccc2)n1 | -59.1 |
| CN(C)C(=S)Nc1ccc([N+](=O)[O-])cc1 | -0.053 |
| COc1ccc(N2CCN(C(=O)CCc3nnc4ccc(N5CCOCC5)nn34)CC2)cc1 | -5.83 |
| CCCCNC(=O)C(CC)(ONc1ccccc1C(F)(F)F)c1ccccc1 (centres unmarked) | 6.19 |
| CC(C)CNc1ncnc2c1sc1nc(N3CCOCC3)c3c(c12)CC(C)(C)OC3 | -4.77 |
| CCOc1ccc(NCc2cccn2-c2nnc(N3CCC(C(=O)NCCCN4CCCCC4CC)CC3)s2)cc1 (centres unmarked) | -68 |
| COCCCNC(=O)CCC(=O)Nc1ccc2nc(N3CCOCC3)cc(C)c2c1 | 4 |
| CSCCC(NC(=O)c1ccc([N+](=O)[O-])cc1Cl)C(=O)OCC(=O)NCC(F)(F)F (centres unmarked) | -16.7 |
| COc1ccc(-c2noc(CN(C)S(=O)(=O)c3ccc(Cl)cc3)n2)cc1OC | -9.85 |
| CCOC(=O)C1CCN(C(=O)C2CCN(c3nn4c(=O)cc(C)nc4s3)CC2)CC1 | 3.2 |
| C=CCNC(=O)C1CCN(S(=O)(=O)c2ccc(Br)cc2)CC1 | -58.7 |
| CNCC[C@H](Oc1cccc2ccccc12)c1cccs1.Cl | -36 |

| Structure (SMILES) | hERG current change (%, negative = inhibition) at 10uM [%] |
| --- | --- |
| COc1cc(OC)cc(C(=O)Nc2cccc(NC(=O)c3ccccc3)c2)c1 | -27.3 |
| O=C(NC1CCN(Cc2ccc(Cl)cc2)CC1)c1cn(-c2ccccc2)nc1-c1cccnc1 | -75.1 |
| O=S(=O)(NC1CCN(Cc2ccccc2)CC1)c1ccc(Cl)cc1 | -41.3 |
| CCOC(=O)/C=C1\CN(Cc2cc(OC)c(OC)c(OC)c2)S(=O)(=O)c2ccc(C(F)(F)F)cc21 | -11.3 |
| O=C(OCCN1CCCCC1)c1ccc(O)cc1 | -35.4 |
| CCOC(=O)c1cccc(NC(=O)CSc2nnc(-c3cccnc3)n2CC)c1 | -37.5 |
| O=[N+]([O-])c1ccccc1/C=N\N1CCN(Cc2ccccc2Cl)CC1 | 9.77 |
| Cc1cccc(Cl)c1NC(=O)N1CCCN(c2nc3ccc(Cl)cc3s2)CC1 | -20.6 |
| CCc1ccc(OCC(=O)Nc2ccc(CN3CCCCC3)cc2)cc1 | -18 |
| CCOc1ccc(OCCC(=O)N(CC)CC(=O)Nc2c(F)cccc2F)cc1 | -60.2 |
| Cc1c(C(=O)NC(C)CCc2ccccc2)cccc1[N+](=O)[O-] (centres unmarked) | -18.2 |
| Cc1ccccc1-c1nnn(CC(=O)N2CCN(C(=O)c3ccco3)CC2)n1 | -40.1 |
| CCn1cc(C(=O)N2CCCC(N3CCN(c4cccc(C(F)(F)F)c4)CC3)C2)cn1 (centres unmarked) | -29.2 |
| CCOC(=O)C(C(=O)OCC)N(C#N)c1nc(OC)nc(N(C)C)n1 | -4.52 |
| NNC(=O)c1oc2nc(-c3ccccc3)cc(-c3ccco3)c2c1N | 0.558 |
| COc1ccc(N2CCN(C(=O)c3cc(=O)c4cc(C)c(C)cc4o3)CC2)cc1 | 0.819 |
| COc1ccc(C(C(=O)NC2CCCCC2)N(C(=O)c2ccco2)c2ccccc2C(C)=O)cc1OC (centres unmarked) | 9.15 |
| CSCCC(NC(=O)c1ccco1)C(=O)N1CC=C(c2ccccc2)CC1 (centres unmarked) | -48 |
| COc1ccc(CCn2c(=N)c(C(=O)NCC3CCCO3)cc3c(=O)n4ccccc4nc32)cc1 (centres unmarked) | -77.9 |
| O=C(CN1CCN(Cc2ccccc2Cl)CC1)N/N=C/C=C/c1ccccc1[N+](=O)[O-] | -71.6 |
| O=C1C(C2=NC(c3ccccn3)C3C(=O)N(c4ccc(Cl)cc4Cl)C(=O)C23)=C(O)c2ccccc21 (centres unmarked) | -4.11 |
| CN1CCN(C(=O)/C(=C\c2ccc3c(c2)OCO3)NC(=O)c2cccs2)CC1 | -76.8 |

| Structure (SMILES) | hERG current change (%, negative = inhibition) at 10uM [%] |
| --- | --- |
| COc1ccc(NC(=O)CSc2nnc(-c3cccs3)n2Cc2ccco2)cc1OC | -60.6 |
| Cc1ccc(C(=O)Nc2cccc(C(=O)O)c2)cc1 | 14.4 |
| CCN(CC(=O)NCc1ccc(Cl)cc1)C(=O)/C=C/c1ccc(Cl)c([N+](=O)[O-])c1 | -67.6 |
| CN(C)CCN(C(=O)c1ccc2ccccc2c1)c1nc2ccc(F)cc2s1.Cl | 11.1 |
| Cc1ccc(C(=O)N2CCN(c3ncc(C(F)(F)F)cc3Cl)CC2)s1 | -59.8 |
| CN(C)/C=C/C(=C\C(=O)C(F)(F)F)Nc1ccc(C(F)(F)F)cc1 | 2.83 |
| O=c1n(-c2ccc(Br)cc2)cnn1-c1ncccc1[N+](=O)[O-] | -22.1 |
| COc1ccc(C2=NOC(Cn3nc(C(=O)O)cc3-c3ccccc3)C2)cc1 (centres unmarked) | -10.3 |
| Nc1c2c(nc3sc4c(c13)CCCC4)CCCCC2 | -6.3 |
| CC1=C(C(=O)OCc2ccccc2)C(c2ccc(Cl)cc2Cl)NC(=O)N1CCCCCC(=O)O (centres unmarked) | -16.2 |
| Cc1ccc(-c2nc(N/N=C/c3ccncc3)c3ccccc3n2)cc1 | 3.06 |
| O=S(=O)(c1ccc(Br)cc1)N1CCn2c(nc3ccccc32)C1 | -7.4 |
| Cl.O=C(CCN1CCN(C/C=C/c2ccccc2)CC1)Nc1ccccc1Cl | -76.4 |
| Cc1ccc(C(=O)NC(=S)N2CCN(c3ccc([N+](=O)[O-])cc3)CC2)cc1 | -15.6 |
| Cc1nn(Cc2ccc(Cl)cc2)c(C)c1NC(=O)CCCn1nc([N+](=O)[O-])c(Cl)c1C | -64 |
| COc1cc(OC)c(NC(=O)CCNC(=O)Cn2ccc3ccccc3c2=O)cc1Cl | 7.45 |
| CCCCC1=CC2=CC(=O)C(C)(OC(=O)CC)C(=O)C2=CN1c1ccc(OC)cc1 (centres unmarked) | -13 |
| O=C(O)CCC(=O)N1CCC(n2nnc3cc(C(F)(F)F)ccc32)CC1 | 10.5 |
| O=C(CN1CCN(Cc2ccc(Cl)cc2)C1=O)NCCN1CCCC1 | 1.66 |
| CC(=O)Nc1cccc(NC(=O)COc2ccc3c(c2)OCO3)c1 | 4.48 |
| Cc1ccc(CSc2nn3c(=O)c(C)nnc3s2)cc1 | -13.9 |
| CC1CCCCC1NC(=O)COC(=O)/C=C/c1ccco1 (centres unmarked) | -1.9 |

| Structure (SMILES) | hERG current change (%, negative = inhibition) at 10uM [%] |
| --- | --- |
| c1ccc(CC(Nc2ccccn2)c2ccccc2)cc1 (centres unmarked) | -52.8 |
| Cc1cc(C)nc(N/N=C/c2ccc([N+](=O)[O-])o2)n1 | 2.14 |
| N#Cc1nc(Cc2cccc3ccccc23)oc1NCCCn1ccnc1 | -71 |
| Cc1nc2c3cc(F)ccc3n(Cc3ccccc3)c2s1 | 4.24 |
| COc1ccc(-c2c[n+]3c(n2-c2ccccc2)SCC3)cc1OC.[Br-] | 4.92 |
| CCOC(=O)c1nn(-c2ccc(C)cc2)cc1C(=O)c1ccccc1 | -9.04 |
| CCOC(=O)C(Cc1ccccc1)C(=O)Nc1cccc2ccccc12 (centres unmarked) | -11.8 |
| COc1ccc(F)cc1C(=O)C1CCCN(Cc2cnc(C)s2)C1 (centres unmarked) | -21 |
| C/C(=N\NC(=O)c1ccncc1)c1c(O)[nH]c(=O)[nH]c1=O | -1.22 |
| c1cc(-c2ccncc2)ccn1 | 20.9 |
| O=S(=O)(c1ccc(F)cc1)N1CCC(c2nc3ccccc3[nH]2)CC1 | -2.46 |
| Cc1ccc(Nc2c(-c3ccc(N4CCOCC4)cc3)nc3ncccn23)cc1C | 7.71 |
| CS(=O)(=O)N(CC(=O)N1CCN(Cc2ccc3c(c2)OCO3)CC1)c1ccc2c(c1)OCO2 | -58.9 |
| COc1ccc(/C=C(/NC(=O)/C=C/c2ccccc2)C(=O)N2CCOCC2)cc1 | -71.2 |
| CCn1cc(-c2nnnn2-c2ccc(Cl)cc2)c(=O)c2ccccc21 | -58.8 |
| O=C(Nc1cc(C(F)(F)F)ccc1N1CCOCC1)c1ccco1 | 6.93 |
| NC(=O)C1CC(=O)N(c2ccc(OCc3ccc([N+](=O)[O-])cc3)cc2)C1 (centres unmarked) | -30.8 |
| COc1ccc(CCNCc2cccc(C(F)(F)F)c2)cc1OC.O=C(O)C(=O)O | 0.584 |
| COCc1c(C#N)c(NCCc2ccc(F)cc2)nc(C)c1[N+](=O)[O-] | 1.39 |
| Cc1cccc(N(CC(=O)NCCC2=CCCCC2)S(C)(=O)=O)c1C | -22.8 |
